Data reported in the supplement of paper PMC10849652.
About 7,900 targets were measured; listed, in parts, are those with a hit and a random draw of the rest. About 0.6% of all pairs of compound and target were hits.

Experiments:
Experiment in all cases: log2 fold change, soluble protein after heating vs DMSO (PISA); higher = thermal stabilisation; K562 cells, 10 uM, 30 min; active = over 0.2 and 3.5 SD of the protein, either way, in both replicates (recomputed)
[1] = compound: C#Cc1cccc(Nc2ncnc3cc(OCCOC)c(OCCOC)cc23)c1 [erlotinib]
Method in brief: (§1)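 Soluble protein was defined as the supernatant after 21,000xg for 90 min. It came from K562 cells at 2×10^6 cells/mL given 10 μM compound for 30 min, heated in aliquots for 3 min across 48°C-58°C, pooled, and extracted in PBS with 0.5% NP-40 at 4°C, and was quantified by TMTpro 16plex LC-MS/MS with equalised channel sums. Thermal stability against control samples, from duplicates, is reported as log2 fold change.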

[2] = compound: C/C(=N\NC(=O)C1=CC(=CC=C1)S(=O)(=O)N2CCOCC2)/C3=C(C=CC(=C3)Cl)O
Method in brief: as §1

[3] = compound: C1=CC(=C(C=C1Cl)C2=NC3=NC=CN=C3C(=N2)NC4=CC=NC=C4)F
Method in brief: as §1

[4] = compound: C1=CC(=CC=C1C2=NC3=C(N2)C=C(C=C3)C(=O)N)OC4=CC=C(C=C4)Cl
Method in brief: as §1

[5] = compound: C1=CC2=C(C=CC(=C2)/C=C\3/C(=O)NC(=NCC4=CC=CS4)S3)N=C1
Method in brief: as §1

[6] = compound: C1=CC2=NC=CN=C2C=C1/C=C/3\C(=O)NC(=O)S3
Method in brief: as §1

[7] = compound: C1=CC=C(C=C1)C2=NC(=C(N2)C3=CC=NC=C3)C4=CC(=C(C=C4)Cl)O
Method in brief: as §1

[8] = compound: C1=CC=C2C(=C1)C3=NNC4=CC=CC(=C43)C2=O
Method in brief: as §1

[9] = compound: C1CCN(C1)C(=O)NC2=CC=CC(=C2)NC3=NC=C(C(=N3)NCCC4=CN=CN4)Br
Method in brief: as §1

[10] = compound: C1CN(CCC1(CC2=CC=C(C=C2)Cl)N)C3=NC=NC4=C3C=CN4
Method in brief: as §1

[11] = compound: C1COCCN1CCN2C3=CC=CC=C3N=C2NC(=O)C4=CC(=CC=C4)[N+](=O)[O-] [IRAK-1-4 Inhibitor I]
Method in brief: as §1

[12] = compound: C=CC(=O)N1CCC[C@@H](n2nc(-c3ccc(Oc4ccccc4)cc3)c3c(N)ncnc32)C1 [ibrutinib]
Method in brief: as §1

[13] = compound: CC(=O)c1cnc2ccc(-c3cc(Cl)c(O)c(Cl)c3)nc2c1N[C@H]1CC[C@H](CN(C)C)CC1
Method in brief: as §1

[14] = compound: CC(C)(C)Cn1c(N)nc2ccc(-c3[nH]c(C(C)(C)C)nc3-c3ccc(F)cc3)nc21 [ralimetinib]
Method in brief: as §1

[15] = compound: CC(C)(O)CC(=O)NCCn1ccc2ncnc(Nc3ccc(Oc4cccc(C(F)(F)F)c4)c(Cl)c3)c21
Method in brief: as §1

[16] = compound: CC(C)C1=C2N=C(C=C(N2N=C1)NCC3=CC=CC=C3)NCCCCCCN
Method in brief: as §1

[17] = compound: CC(C)C[C@@H](C=O)NC(=O)[C@H](CC(C)C)NC(=O)[C@H](CC(C)C)NC(=O)OCc1ccccc1
Method in brief: as §1

[18] = compound: CC(C)N(C[C@H]1O[C@@H](n2cnc3c(N)ncnc32)[C@H](O)[C@@H]1O)[C@H]1C[C@@H](CCc2nc3cc(C(C)(C)C)ccc3[nH]2)C1 [pinometostat]
Method in brief: as §1

[19] = compound: CC1=C(C(CC(=O)N1)C2=CC=C(C=C2)C(F)(F)F)C(=O)NC3=C(C=C4C(=C3)C=NN4)F
Method in brief: as §1

[20] = compound: CC1=C(C2=C(C=C1)C(=O)C3=CC=CC=C3N2CCCN)C
Method in brief: as §1

Measured: log2 fold change

ADRM1 (UniProt Q16186)
UniProt Q16186, sequence (Q16186 whole entry, looked up): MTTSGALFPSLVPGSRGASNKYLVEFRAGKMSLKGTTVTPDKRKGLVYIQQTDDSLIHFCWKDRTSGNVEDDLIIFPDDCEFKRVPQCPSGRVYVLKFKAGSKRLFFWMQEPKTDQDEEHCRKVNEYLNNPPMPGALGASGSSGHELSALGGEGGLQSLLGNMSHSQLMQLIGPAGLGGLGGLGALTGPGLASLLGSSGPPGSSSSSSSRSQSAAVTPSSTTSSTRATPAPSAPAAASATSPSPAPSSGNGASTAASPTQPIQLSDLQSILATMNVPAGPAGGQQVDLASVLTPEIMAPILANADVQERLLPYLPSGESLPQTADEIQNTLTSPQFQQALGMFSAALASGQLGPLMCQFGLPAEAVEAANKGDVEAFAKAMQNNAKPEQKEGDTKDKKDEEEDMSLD
inactive: [1] -0.069 | [2] -0.038 | [3] -0.007 | [4] 0.006 | [5] 0.034 | [6] 0.033 | [7] 0.028 | [8] 0.046 | [9] -0.017 | [10] -0.076 | [11] -0.096 | [12] -0.111 | [13] 0.033 | [14] 0.065 | [15] -0.077 | [16] -0.005 | [17] -0.064 | [18] 0.015 | [19] -0.022 | [20] 0.04

ATP5IF1 (UniProt Q9UII2)
UniProt Q9UII2, sequence (Q9UII2 whole entry, looked up): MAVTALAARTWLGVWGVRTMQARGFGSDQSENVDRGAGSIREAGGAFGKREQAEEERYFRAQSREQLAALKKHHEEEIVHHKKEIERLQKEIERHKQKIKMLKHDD
inactive: [1] 0.001 | [2] -0.122 | [3] 0.032 | [4] -0.005 | [5] -0.104 | [6] 0.007 | [7] -0.051 | [8] 0.153 | [9] 0.053 | [10] 0.032 | [11] 0.121 | [12] 0.012 | [13] 0.018 | [14] -0.1 | [15] 0.099 | [16] 0.056 | [17] -0.048 | [18] -0.06 | [19] 0.009 | [20] -0.006

AIP (UniProt O00170)
UniProt O00170, sequence (O00170 whole entry, looked up): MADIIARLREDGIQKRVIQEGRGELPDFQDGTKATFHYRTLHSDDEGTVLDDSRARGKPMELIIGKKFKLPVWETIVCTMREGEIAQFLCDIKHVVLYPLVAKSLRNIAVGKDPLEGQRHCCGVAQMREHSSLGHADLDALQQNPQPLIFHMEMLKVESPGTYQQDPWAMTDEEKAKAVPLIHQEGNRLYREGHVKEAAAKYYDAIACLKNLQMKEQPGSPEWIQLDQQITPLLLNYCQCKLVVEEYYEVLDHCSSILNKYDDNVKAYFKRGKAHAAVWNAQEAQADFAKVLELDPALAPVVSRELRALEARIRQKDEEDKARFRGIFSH
inactive: [1] 0.035 | [2] 0.096 | [3] 0.133 | [4] -0.006 | [5] 0.042 | [6] 0.048 | [7] -0.01 | [8] 0.011 | [9] 0.005 | [10] -0.026 | [11] 0 | [12] -0.047 | [13] 0.007 | [14] 0.006 | [15] -0.094 | [16] -0.074 | [17] -0.018 | [18] -0.027 | [19] -0.035 | [20] -0.026

ATP6V0A2 (UniProt Q9Y487)
active: [16] -0.297
inactive: [1] -0.009 | [2] 0 | [3] -0.045 | [4] 0.031 | [5] -0.025 | [6] 0.031 | [7] 0.024 | [8] 0.041 | [9] -0.016 | [10] 0.002 | [11] -0.006 | [12] -0.026 | [13] -0.017 | [14] 0.057 | [15] -0.01 | [17] 0.049 | [18] 0.054 | [19] 0.008 | [20] 0.003

ARGLU1 (UniProt Q9NWB6)
UniProt Q9NWB6, sequence (Q9NWB6 whole entry, looked up): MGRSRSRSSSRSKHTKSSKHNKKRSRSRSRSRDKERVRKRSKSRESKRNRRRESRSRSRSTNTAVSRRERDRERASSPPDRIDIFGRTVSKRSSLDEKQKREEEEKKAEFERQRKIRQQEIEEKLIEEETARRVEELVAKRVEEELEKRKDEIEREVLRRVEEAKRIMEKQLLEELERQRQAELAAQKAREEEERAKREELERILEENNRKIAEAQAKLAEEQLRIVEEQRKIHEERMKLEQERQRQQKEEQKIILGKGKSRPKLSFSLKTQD
inactive: [1] 0.016 | [2] 0.052 | [3] -0.183 | [4] 0.115 | [6] 0.014 | [7] -0.125 | [8] -0.235 | [9] -0.02 | [10] -0.232 | [11] -0.289 | [12] -0.019 | [14] -0.029 | [15] 0.15 | [16] 0.023 | [17] -0.001 | [18] 0.127 | [19] -0.019 | [20] 0.134
active: [5] -0.38 | [13] -0.633

AARS2 (UniProt Q5JTZ9)
inactive: [1] 0.148 | [2] -0.035 | [3] 0.058 | [4] -0.019 | [5] 0.083 | [6] 0.011 | [7] 0.025 | [8] 0.021 | [9] -0.003 | [10] 0.021 | [11] 0 | [12] -0.025 | [13] -0.025 | [14] -0.011 | [15] -0.099 | [16] -0.15 | [17] -0.013 | [18] 0.006 | [19] 0.002 | [20] 0.048

ADH5 (UniProt P11766)
UniProt P11766, sequence (P11766 whole entry, looked up): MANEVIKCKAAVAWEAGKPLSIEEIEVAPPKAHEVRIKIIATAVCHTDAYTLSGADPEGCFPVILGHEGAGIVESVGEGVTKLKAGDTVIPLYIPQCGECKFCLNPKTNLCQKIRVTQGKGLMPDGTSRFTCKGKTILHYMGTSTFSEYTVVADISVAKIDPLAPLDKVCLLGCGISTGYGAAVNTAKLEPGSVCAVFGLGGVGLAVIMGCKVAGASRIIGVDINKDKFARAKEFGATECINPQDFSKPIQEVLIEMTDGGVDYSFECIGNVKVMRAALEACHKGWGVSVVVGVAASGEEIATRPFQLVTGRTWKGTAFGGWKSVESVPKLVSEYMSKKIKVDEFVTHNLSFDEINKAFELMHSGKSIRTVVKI
inactive: [1] -0.012 | [2] 0.034 | [3] 0.05 | [4] -0.016 | [5] 0.001 | [6] 0.007 | [7] -0.039 | [8] 0.002 | [9] 0.004 | [10] 0.037 | [11] 0.038 | [12] 0.011 | [13] 0.014 | [14] -0.097 | [15] -0.02 | [16] 0.05 | [17] -0.041 | [18] -0.05 | [19] 0.01 | [20] 0.019

BZW2 (UniProt Q9Y6E2)
UniProt Q9Y6E2, sequence (Q9Y6E2 whole entry, looked up): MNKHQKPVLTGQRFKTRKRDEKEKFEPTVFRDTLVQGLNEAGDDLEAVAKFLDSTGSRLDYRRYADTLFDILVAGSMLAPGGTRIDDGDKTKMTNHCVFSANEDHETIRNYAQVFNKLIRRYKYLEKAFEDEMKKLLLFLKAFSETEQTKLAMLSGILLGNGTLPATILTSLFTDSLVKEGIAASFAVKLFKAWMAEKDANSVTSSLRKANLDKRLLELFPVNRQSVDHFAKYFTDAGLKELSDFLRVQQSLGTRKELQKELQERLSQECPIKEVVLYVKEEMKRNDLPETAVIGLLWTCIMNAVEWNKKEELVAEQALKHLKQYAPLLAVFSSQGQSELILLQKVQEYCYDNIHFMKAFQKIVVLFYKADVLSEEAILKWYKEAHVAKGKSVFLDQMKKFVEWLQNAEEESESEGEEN
inactive: [1] -0.018 | [2] 0.106 | [3] 0.054 | [4] -0.016 | [5] 0.033 | [6] 0.026 | [7] 0.022 | [8] 0.013 | [9] 0.037 | [10] -0.021 | [11] 0.04 | [12] -0.043 | [13] 0 | [14] -0.016 | [15] -0.121 | [16] -0.163 | [17] -0.003 | [18] -0.011 | [19] -0.005 | [20] 0.014

AGPS (UniProt O00116)
active: [4] 0.256
inactive: [1] 0.046 | [2] 0.055 | [3] 0.092 | [5] 0.055 | [6] 0.031 | [7] 0.175 | [8] 0.043 | [9] -0.01 | [10] 0.077 | [11] 0.025 | [12] -0.005 | [13] -0.028 | [14] 0.007 | [15] -0.008 | [16] -0.123 | [17] -0.025 | [18] -0.041 | [19] -0.025 | [20] 0.031

ARAF (UniProt P10398)
UniProt P10398, sequence (P10398 whole entry, looked up): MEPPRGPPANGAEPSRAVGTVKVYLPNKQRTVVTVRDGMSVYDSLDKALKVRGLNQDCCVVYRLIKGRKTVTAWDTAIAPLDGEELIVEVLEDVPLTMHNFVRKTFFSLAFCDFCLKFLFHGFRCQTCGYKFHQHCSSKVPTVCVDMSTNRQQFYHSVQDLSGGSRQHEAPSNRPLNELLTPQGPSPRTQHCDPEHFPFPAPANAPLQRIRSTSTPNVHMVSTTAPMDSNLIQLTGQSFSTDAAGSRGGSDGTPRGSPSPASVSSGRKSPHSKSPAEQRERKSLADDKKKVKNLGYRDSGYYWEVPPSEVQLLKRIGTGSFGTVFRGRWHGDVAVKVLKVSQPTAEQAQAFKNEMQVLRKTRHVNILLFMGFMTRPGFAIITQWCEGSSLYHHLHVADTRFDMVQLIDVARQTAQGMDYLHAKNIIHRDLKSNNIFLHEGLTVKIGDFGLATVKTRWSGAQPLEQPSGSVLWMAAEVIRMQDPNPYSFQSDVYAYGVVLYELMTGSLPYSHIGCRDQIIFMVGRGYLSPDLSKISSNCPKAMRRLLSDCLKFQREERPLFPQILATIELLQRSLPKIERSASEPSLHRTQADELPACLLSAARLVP
inactive: [1] 0.014 | [2] 0.096 | [3] 0.061 | [4] 0.014 | [5] 0.26 | [6] -0.012 | [7] 0.077 | [8] -0.187 | [9] -0.017 | [10] 0.035 | [11] 0.011 | [12] 0.005 | [13] -0.13 | [14] 0.097 | [15] -0.064 | [16] -0.056 | [17] 0.021 | [18] 0.043 | [19] -0.018 | [20] 0.041

AKT2 (UniProt P31751)
inactive: [1] 0.014 | [2] 0.096 | [3] 0.094 | [4] 0.027 | [5] 0.068 | [6] -0.023 | [7] 0.019 | [8] 0.028 | [9] -0.068 | [10] 0.144 | [11] -0.013 | [12] -0.033 | [13] -0.039 | [14] -0.015 | [15] -0.027 | [16] -0.179 | [17] 0 | [18] -0.016 | [19] 0.023 | [20] -0.011

ALG14 (UniProt Q96F25)
UniProt Q96F25, sequence (Q96F25 whole entry, looked up): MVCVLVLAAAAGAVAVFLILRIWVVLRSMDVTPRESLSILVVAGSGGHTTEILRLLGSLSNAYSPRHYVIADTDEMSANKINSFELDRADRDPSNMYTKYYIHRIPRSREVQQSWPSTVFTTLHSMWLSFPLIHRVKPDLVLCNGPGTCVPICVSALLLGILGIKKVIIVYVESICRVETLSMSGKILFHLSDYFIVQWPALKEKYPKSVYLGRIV
inactive: [1] 0.111 | [2] 0.018 | [3] -0.128 | [4] -0.085 | [5] 0.084 | [6] 0.088 | [7] 0.053 | [8] 0.002 | [9] -0.061 | [10] 0.014 | [11] 0.007 | [12] 0.104 | [13] -0.157 | [14] -0.12 | [15] -0.115 | [16] -0.098 | [17] 0.093 | [18] 0.038 | [19] 0.002 | [20] 0.195

ATAD1 (UniProt Q8NBU5)
UniProt Q8NBU5, sequence (Q8NBU5 whole entry, looked up): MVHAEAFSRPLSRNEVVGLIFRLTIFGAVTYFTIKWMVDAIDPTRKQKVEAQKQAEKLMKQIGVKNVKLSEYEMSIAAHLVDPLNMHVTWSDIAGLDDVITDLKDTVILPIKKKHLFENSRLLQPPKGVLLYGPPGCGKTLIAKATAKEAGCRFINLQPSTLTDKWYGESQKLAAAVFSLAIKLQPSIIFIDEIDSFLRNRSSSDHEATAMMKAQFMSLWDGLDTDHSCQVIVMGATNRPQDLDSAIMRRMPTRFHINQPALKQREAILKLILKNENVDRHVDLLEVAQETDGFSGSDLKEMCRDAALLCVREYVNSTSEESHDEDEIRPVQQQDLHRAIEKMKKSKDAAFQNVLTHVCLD
inactive: [1] 0.037 | [2] 0.036 | [4] 0.021 | [5] 0.054 | [6] -0.022 | [7] 0.059 | [8] 0.123 | [9] 0 | [10] -0.006 | [11] -0.007 | [12] 0.011 | [13] -0.081 | [15] -0.083 | [16] -0.077 | [17] 0.038 | [18] 0.041 | [19] -0.083 | [20] 0.054
active: [3] 0.295 | [14] 0.238

ATP1A4 (UniProt Q13733)
UniProt Q13733, sequence (Q13733 whole entry, looked up): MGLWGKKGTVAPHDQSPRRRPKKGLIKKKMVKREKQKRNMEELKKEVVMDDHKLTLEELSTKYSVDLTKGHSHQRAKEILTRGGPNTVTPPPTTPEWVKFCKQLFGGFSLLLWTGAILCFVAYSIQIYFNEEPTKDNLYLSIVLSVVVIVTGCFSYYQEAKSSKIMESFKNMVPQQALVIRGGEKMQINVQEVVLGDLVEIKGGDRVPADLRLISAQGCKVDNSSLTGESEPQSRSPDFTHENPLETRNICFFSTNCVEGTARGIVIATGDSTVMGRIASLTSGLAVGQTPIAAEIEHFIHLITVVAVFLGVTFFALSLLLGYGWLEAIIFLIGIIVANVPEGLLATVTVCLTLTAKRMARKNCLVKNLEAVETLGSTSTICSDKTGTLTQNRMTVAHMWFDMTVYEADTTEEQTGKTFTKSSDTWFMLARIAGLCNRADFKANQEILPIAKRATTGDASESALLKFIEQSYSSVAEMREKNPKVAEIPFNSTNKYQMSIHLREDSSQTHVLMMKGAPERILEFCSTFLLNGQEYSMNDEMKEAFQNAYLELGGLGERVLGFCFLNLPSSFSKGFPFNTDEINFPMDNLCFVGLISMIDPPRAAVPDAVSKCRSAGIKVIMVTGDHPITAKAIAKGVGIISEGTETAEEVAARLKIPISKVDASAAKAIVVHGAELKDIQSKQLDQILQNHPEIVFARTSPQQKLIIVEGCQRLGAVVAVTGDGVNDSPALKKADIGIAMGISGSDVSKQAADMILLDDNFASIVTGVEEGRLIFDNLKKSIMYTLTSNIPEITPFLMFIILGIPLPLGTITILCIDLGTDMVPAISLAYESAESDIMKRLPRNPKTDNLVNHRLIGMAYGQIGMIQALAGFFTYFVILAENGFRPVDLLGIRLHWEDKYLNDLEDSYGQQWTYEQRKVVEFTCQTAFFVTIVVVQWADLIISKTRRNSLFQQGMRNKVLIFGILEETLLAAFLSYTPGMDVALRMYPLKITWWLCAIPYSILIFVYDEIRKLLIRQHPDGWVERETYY
inactive: [1] -0.076 | [2] 0.033 | [3] 0.183 | [4] 0.046 | [5] -0.051 | [6] 0.063 | [7] -0.003 | [8] -0.112 | [9] -0.009 | [10] -0.015 | [11] 0.002 | [12] -0.013 | [13] 0.032 | [14] -0.025 | [15] -0.025 | [16] 0.121 | [17] -0.033 | [18] -0.017 | [19] 0.016 | [20] 0.03

AHSA1 (UniProt O95433)
UniProt O95433, sequence (O95433 whole entry, looked up): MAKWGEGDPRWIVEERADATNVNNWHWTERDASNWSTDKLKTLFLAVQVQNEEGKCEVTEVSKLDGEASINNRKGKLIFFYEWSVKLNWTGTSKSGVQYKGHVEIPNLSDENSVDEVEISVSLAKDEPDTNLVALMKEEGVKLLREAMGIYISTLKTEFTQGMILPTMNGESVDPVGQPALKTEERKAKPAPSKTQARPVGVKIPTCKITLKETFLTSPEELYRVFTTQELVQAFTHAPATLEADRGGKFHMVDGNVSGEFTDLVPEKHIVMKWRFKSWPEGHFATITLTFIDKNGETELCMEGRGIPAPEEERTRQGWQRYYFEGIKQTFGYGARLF
inactive: [1] 0.007 | [2] 0.011 | [3] 0.081 | [4] -0.015 | [5] 0.012 | [6] 0.037 | [7] 0.013 | [8] 0.039 | [9] -0.006 | [10] 0.023 | [11] 0.002 | [12] -0.043 | [13] -0.007 | [14] 0 | [15] -0.022 | [16] -0.038 | [17] -0.008 | [18] -0.045 | [19] 0.003 | [20] 0

ATP6V1C1 (UniProt P21283)
UniProt P21283, sequence (P21283 whole entry, looked up): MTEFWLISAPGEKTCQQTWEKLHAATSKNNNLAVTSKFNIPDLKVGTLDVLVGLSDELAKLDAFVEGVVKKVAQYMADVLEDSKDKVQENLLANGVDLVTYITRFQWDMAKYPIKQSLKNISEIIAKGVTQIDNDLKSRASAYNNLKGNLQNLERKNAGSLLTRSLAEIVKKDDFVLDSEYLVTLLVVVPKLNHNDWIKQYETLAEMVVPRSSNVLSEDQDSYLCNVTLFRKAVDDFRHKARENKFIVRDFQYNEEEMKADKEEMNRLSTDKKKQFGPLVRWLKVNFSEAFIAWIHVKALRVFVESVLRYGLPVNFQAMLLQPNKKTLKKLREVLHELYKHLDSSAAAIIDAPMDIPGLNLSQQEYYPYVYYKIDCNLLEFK
inactive: [1] -0.103 | [2] 0.02 | [3] -0.135 | [4] -0.021 | [5] -0.011 | [6] 0.046 | [7] -0.244 | [8] 0.045 | [9] -0.067 | [10] -0.227 | [11] -0.102 | [12] -0.041 | [13] -0.074 | [14] 0.036 | [15] 0.039 | [16] -0.008 | [17] 0.052 | [18] 0.068 | [19] 0.032 | [20] -0.037
